In PubChem BioAssay AID1053173 (Broad Institute, 2014):
In all, about 1,500 compounds went through this assay and about 390 (26%) were called active. How the calls were made is not given here. Only a sample is shown. Entries with a potency or affinity are not part of this list.

What follows are compounds tested against Histone-lysine N-methyltransferase NSD2 (Homo sapiens) (UniProt O96028) (assay: NSD2 methyltransferase inhibitors, dose response, biochemical, AlphaScreen, cherry-picked samples (AID 1053173)). Conditions: NSD2 H4 peptide methylation, 120 min; series mostly up to 10 µM.
Histone-lysine N-methyltransferase NSD2 (Homo sapiens), sequence (O96028 whole entry, looked up): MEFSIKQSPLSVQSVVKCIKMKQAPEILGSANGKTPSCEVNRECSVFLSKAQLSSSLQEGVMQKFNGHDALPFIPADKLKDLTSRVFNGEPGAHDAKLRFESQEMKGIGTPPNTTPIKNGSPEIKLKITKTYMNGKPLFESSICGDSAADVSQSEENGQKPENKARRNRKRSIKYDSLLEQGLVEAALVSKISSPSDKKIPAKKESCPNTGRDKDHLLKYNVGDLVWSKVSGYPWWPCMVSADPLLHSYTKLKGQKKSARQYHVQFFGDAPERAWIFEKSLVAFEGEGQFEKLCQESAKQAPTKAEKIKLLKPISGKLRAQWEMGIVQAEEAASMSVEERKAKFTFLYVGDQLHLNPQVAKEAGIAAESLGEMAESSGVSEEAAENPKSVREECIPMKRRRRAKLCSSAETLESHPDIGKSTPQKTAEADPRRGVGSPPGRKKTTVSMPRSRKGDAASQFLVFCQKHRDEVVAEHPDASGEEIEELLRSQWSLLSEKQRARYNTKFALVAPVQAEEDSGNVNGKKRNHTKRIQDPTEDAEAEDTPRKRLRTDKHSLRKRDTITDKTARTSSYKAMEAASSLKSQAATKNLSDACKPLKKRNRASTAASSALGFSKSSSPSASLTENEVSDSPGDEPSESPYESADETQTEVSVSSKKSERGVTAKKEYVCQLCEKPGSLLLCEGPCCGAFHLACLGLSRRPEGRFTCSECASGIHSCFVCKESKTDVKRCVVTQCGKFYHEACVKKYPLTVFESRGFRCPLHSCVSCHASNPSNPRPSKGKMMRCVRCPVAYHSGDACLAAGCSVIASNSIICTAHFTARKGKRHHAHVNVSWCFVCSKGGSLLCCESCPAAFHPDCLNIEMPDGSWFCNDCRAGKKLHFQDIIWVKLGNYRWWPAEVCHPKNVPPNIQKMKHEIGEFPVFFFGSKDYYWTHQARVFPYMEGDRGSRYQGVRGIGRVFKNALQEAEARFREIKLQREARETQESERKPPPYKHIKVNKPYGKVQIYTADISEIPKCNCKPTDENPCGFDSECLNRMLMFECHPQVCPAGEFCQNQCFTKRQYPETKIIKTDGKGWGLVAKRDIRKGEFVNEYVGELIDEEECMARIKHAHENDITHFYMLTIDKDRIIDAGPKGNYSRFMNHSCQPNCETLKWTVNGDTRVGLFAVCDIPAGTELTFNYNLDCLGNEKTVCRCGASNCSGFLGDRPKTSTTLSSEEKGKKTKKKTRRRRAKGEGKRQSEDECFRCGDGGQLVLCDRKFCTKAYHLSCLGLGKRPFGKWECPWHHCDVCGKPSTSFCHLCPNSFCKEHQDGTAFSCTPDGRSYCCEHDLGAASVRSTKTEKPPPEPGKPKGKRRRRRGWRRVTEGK

outcome, inactive:
Cc1cccc(Nc2nc(NCc3ccco3)nc(N)c2[N+](=O)[O-])c1, CC1=CCC2C(=O)N(c3cccc(C(=O)N(C)C4CCCCC4)c3)C(=O)C2C1 (stereo unspecified), CCN(CC)CCOc1ccc(C=NNc2nc3c([nH]2)c(=O)n(C)c(=O)n3C)cc1, COc1ccc(CNC(=O)c2nnn(-c3cccc(C(F)(F)F)c3)c2N)cc1, CC(=O)Nc1ccc(C(=O)OCC(=O)/C(C#N)=C(\C)N)cc1, CC1CCCCC1NC(=O)COC(=O)c1ccc2c(=O)n3c(nc2c1)CCC3 (stereo unspecified), O=C(Nc1nccs1)c1ccc2nccnc2c1, Cc1ccc(NC(=O)CCN2CCN(C/C=C/c3ccccc3)CC2)cc1C, CCCCOc1ccc(-c2ncc(N)cn2)cc1, O=C(O)CC1S/C(=N/N=C/c2ccc(-c3ccc(Cl)cc3[N+](=O)[O-])o2)NC1=O (stereo unspecified), COc1ccccc1OCC(=O)Nc1ccccc1C(=O)N1CCCC1, COc1ccccc1NC(=O)c1ccc(-n2cccn2)nc1, CC12CC3(C)CC(C)(C1)CC(C(=O)NC1=NCCS1)(C2)C3, Cc1oc(-c2cccs2)nc1CN1CCN(C2CCCC2)C(CCO)C1 (stereo unspecified), COC(=O)c1nn(C)c(=O)[nH]c1=O, CC(=O)c1c(C)[nH]c(C(=O)CSc2nnc(-c3ccco3)n2Cc2ccccc2)c1C, CC1=NN(c2ccc(S(=O)(=O)O)cc2Cl)C(=O)C1, CCCCN(C)C(=O)C1CCN(Cc2cccc(OCc3ccccc3)c2)CC1, O=C(NCc1ccc(F)cc1)C1CCCN1S(=O)(=O)c1ccccc1C(F)(F)F (stereo unspecified), CCN1CCCC1CNC(=O)c1ccc2c(c1)N(Cc1cccc(Cl)c1)C(=O)c1ccccc1S2(=O)=O (stereo unspecified), COC(=O)c1sc(S(=O)(=O)Nc2ccc(C)c(C)c2)c(C(=O)OC)c1C, COc1cc2c(oc(=O)c3cc(C)cc(OC)c32)c2c(C3OC(C)C(O)C(C)(O)C3O)ccc(O)c12 (stereo unspecified), COc1cccc(C2c3c(oc4ccccc4c3=O)C(=O)N2CCCN(C)C)c1OC (stereo unspecified), Cc1[nH][nH]c(=O)c1C(c1ccc2c(c1)OCO2)c1c(C)[nH][nH]c1=O, Cc1cccc(C)c1NC(=S)N(CCCN1CCN(C)CC1)Cc1cccs1, O=C(Cc1ccc(Br)cc1)Nc1ncc([N+](=O)[O-])s1, O=C(COC(=O)c1ccc([N+](=O)[O-])s1)Nc1ccccc1, Cc1ccc2[nH]c3c(c2c1)CN(C(=O)CN(C)CC1OCCO1)CC3, CN1CCCCCC1=Nc1ccc([N+](=O)[O-])cc1, N#Cc1ccc(CSc2ncccn2)cc1, COc1ccc2ccccc2c1C1CC(=O)N2CN(C)CSC2=C1C#N (stereo unspecified), Cc1cccc(C(=O)Nc2cccc(-c3cnc4ccccc4n3)c2)c1, C/C(=N\O)C(C)Oc1ccc(Cl)cc1 (stereo unspecified), NC(=O)c1oc2ccc(Cl)cc2c1N, CCc1ccc(N2CN=c3s/c(=C\c4ccccc4)c(=O)n3C2)cc1, CCN1CCN(Cc2nc(N)nc(Nc3ccc(C)c(C)c3)n2)CC1, CSc1nnc2c(n1)OC=Nc1ccccc1-2, COc1ccc(C2N(C(=O)C(F)(F)F)C(C)CN2S(=O)(=O)c2ccc(C)cc2)cc1 (stereo unspecified), Nc1ccc(N(CCO)CCO)cc1, O=C(CSCC(=O)N1CCOCC1)Nc1nc(-c2ccccc2)cs1, Cc1cccc(NC(=O)CCN2CCCCC2)c1, O=C(OC(C(=O)NC1CCCCC1)c1ccccn1)c1cccs1 (stereo unspecified), C/C(NCCc1ccccc1)=C1/CCOC1=O, COC(=O)c1ccc(/C=N/N2CCN(Cc3ccccc3)CC2)cc1, CCCCCCCCn1cnc2c(N)c(C)c(C)cc21, Cc1cc(Cl)cc(Br)c1OCCCN1C(=O)NC(C)(C)C1=O, CC(=O)C1=C(O)C(=O)N(Cc2cccnc2)C1c1ccccc1 (stereo unspecified), Cc1ccc(OCc2cnc(Cl)s2)c(C)c1, CC(=O)N=Cc1c(C)c(C#N)c(=O)n(C)c1O, Oc1cccc(NC(=S)N=Nc2c(O)[nH]c3ccc(Br)cc23)c1, CCOc1ccc2nc(SCC(=O)NCc3ccco3)sc2c1, N#Cc1c(NC(=O)c2ccncc2)sc2c1CCC2, COC(=O)N/N=C1/C/C(=N\NC(=O)OC)c2ccccc21, COc1cc(OC)nc(NC2OC(=O)c3ccccc32)n1 (stereo unspecified), CC(CS(=O)(=O)c1ccc2c(c1)NC(=O)CS2)C(=O)NCc1ccccc1Cl (stereo unspecified), CC(Nc1cccc2ccccc12)C(=O)N/N=C/c1ccccn1 (stereo unspecified), Cc1cccc(/C=N/NC(=O)C(C)Nc2cccc3ccccc23)n1 (stereo unspecified), Cc1ccc(Cl)cc1NC(=O)C[n+]1ccc(Cc2ccc([N+](=O)[O-])cc2)cc1, O=C(CSc1nnc(-c2ccccc2O)o1)NC1CCCCC1, O=C(O)CN1C(=O)/C(=C\c2cccc(OCc3ccc(F)cc3)c2)SC1=S, Cc1cccc(C)c1NC(=O)c1c[nH]c2ccccc12, O=C1/C(=C/c2ccccc2)CN(C(=O)CCN2CCOCC2)C/C1=C\c1ccccc1, O=Cc1ccc(OC(=O)C2CC(=O)N(c3ccc(F)cc3)C2)cc1 (stereo unspecified), Cc1ccc(NC(=O)C[n+]2ccn(C3=C([O-])c4ccccc4C3=O)c2)cc1, Cc1c(C(=O)NC(C)C)oc2c1-c1[nH]ncc1CC2, O=C(Nc1nnc(SCc2ccc(F)cc2)s1)c1ccccn1, c1ccc(CN2CCN(c3nc(-c4ccccc4)nc(-n4ccnc4)n3)CC2)cc1, O=C1NC(NS(=O)(=O)c2ccccc2)(C(F)(F)F)C(=O)N1c1cccc(Cl)c1 (stereo unspecified), CC(C)Sc1nnc([C@H](Cc2c[nH]c3ccccc23)NC(=O)OC(C)(C)C)o1, O=[N+]([O-])c1cccc(NC(=S)N2CCOCC2)c1, O=S(=O)(Nc1cc(Sc2cccc3cccnc23)c(O)c2ccccc12)c1ccccc1, CCOC(=O)c1cc(S(=O)(=O)Nc2ccc(OC)cc2OC)cn1C, NS(=O)(=O)c1ccc(CNC(=O)CCCSc2ccccc2)cc1, CCNC(=O)Cc1ccc(NS(=O)(=O)c2ccc(F)cc2)cc1, Cc1cc(C)nc(NS(=O)(=O)c2ccc(NC(=O)c3ccccc3Br)cc2)n1, O=C1NC2=C(CCc3ccccc32)C(c2ccccc2)N1 (stereo unspecified), Cc1cccn2c(=O)c3cc(C(=O)NCCCn4ccnc4)n(C)c3nc12, CCOc1cc(C(=O)NCC(=O)N2CCC3(CC2)NCCc2[nH]cnc23)cc(OCC)c1OCC, O=[N+]([O-])c1ccc(N/N=C/c2cccs2)nc1, CCOc1ccc(N)cc1OC, CCN(CC)CCNC(=O)c1cccc(NC(=O)C(=O)c2cc(Br)ccc2NC(C)=O)c1, O=C(/C=C/c1ccc(Cl)cc1Cl)NCc1ccco1, CC1Cc2ccccc2N1C(=O)COc1cccc(-n2cnnn2)c1 (stereo unspecified), COc1ccc(CNC(=O)CN(c2ccc(C)cc2)S(=O)(=O)c2c(C)noc2C)cc1, Cc1cc(F)c(F)c(C(=O)N2C(C)CCCC2C)c1Cl (stereo unspecified), CC1(C)Cc2cccc(OCC(=O)O)c2O1, Cc1cc(=O)n(-c2ccc3ccccc3n2)[nH]1, COc1ccc2nc(NC(=O)CS(=O)(=O)c3ccc(C)cc3)sc2c1, COc1ccc(N2C(=O)C3C(C2=O)C(C(=O)c2ccc(Cl)cc2)N2CCCC32)cc1 (stereo unspecified), COc1ccc(CCCc2n[nH]c(=S)n2C)cc1C, CCOc1ccc(NC(=O)CSc2nnc(C34CC5CC(CC(C5)C3)C4)n2C)cc1, CCN(CC)CCNC(=O)CN1C(=O)COc2ccc(S(=O)(=O)N3CCOCC3)cc21, Cc1ccc(Cl)cc1N1CCN(C(=O)c2ccc3nc[nH]c3c2)CC1, CCOc1ccc(NC(=O)CSc2nc3ccccc3c(=O)n2CCCC(=O)N2CCCC2)cc1, O=C(O)CN1C(=O)/C(=C/c2ccc(SCc3ccccc3)o2)SC1=S, O=C1Cc2ccccc2C(=O)N1c1ccccc1, Clc1ccc(C2=CSC3=Nc4cccc5cccc(c45)N23)cc1, CN1/C(=N\O)c2cccc3cccc1c23, Cc1nn(CC(=O)Nc2nnc(C(C)C)s2)c(=O)c2ccccc12, Cc1cccc(Nc2nnc(-c3ccc(N4CCOCC4)c([N+](=O)[O-])c3)c3ccccc23)c1, CC(C)(C)c1[nH]nc2c1C(c1ccoc1)C(C#N)=C(N)O2 (stereo unspecified), Fc1ccc(CNc2nc(-c3cccnc3)nc3ccccc23)cc1, COC1=CC(=O)C(OC)=C(OC)C1=O, N#CCC(=O)c1sccc1-n1cccc1, CNC(=O)c1ccc(-c2cc(C(F)(F)F)nn2C)s1, Cc1[nH]n(-c2ccccc2)c(=O)c1C(c1ccc(C(=O)O)cc1)c1c(C)[nH]n(-c2ccccc2)c1=O, O=C(O)c1ccc2c(c1)C(=O)N(c1cccc(C(=O)/C=C/c3ccccc3)c1)C2=O, Cc1ccnc(-n2c(CCN3C(=O)c4ccccc4C3=O)nc3ccccc3c2=O)c1, CC1CCCCN1C(=O)CCNC(=O)Cn1cnc2ccccc2c1=O (stereo unspecified), CCN(CC)C(=O)C1CCCN(Cc2ccc(OC)c(C)c2C)C1 (stereo unspecified), Cc1cc2nn(-c3cccc4ccccc34)nc2cc1NC(=O)c1cccs1
